Measured values reported in PubChem BioAssay (NCI).
The panel holds about 83,000 compounds, 20% with a hit somewhere; the sample as a whole holds those more often.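 Testing used 96-well plates and a 48-hour single-concentration exposure. Example: -40 means 40% of the starting cells died.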 The source made the active and inactive calls. How the source made its calls: active means growth percent below 10; inactive means the rest.

Assays:
Assay in all cases: NCI-60 one-dose screen, 48 h (100 = growth as untreated, 0 = no growth, -100 = all killed)
Details in all cases: 10 µM unless noted
[1] = test system: SR leukemia
[2] = test system: RPMI-8226 leukemia
[3] = test system: OVCAR-5 ovarian
[4] = test system: OVCAR-4 ovarian
[5] = test system: SK-OV-3 ovarian
[6] = test system: IGROV1 ovarian
[7] = test system: OVCAR-3 ovarian
[8] = test system: HS 578T breast
[9] = test system: NCI/ADR-RES ovarian
[10] = test system: OVCAR-8 ovarian

Measured: growth

Cc1nnc(N/N=C/c2ccc([N+](=O)[O-])o2)[nH]c1=O
active: [1] 8.26% | [3] -2.06% | [7] -7.14% | [9] 8.65%
inactive: [2] 42.1% | [4] 29.4% | [5] 10.4% | [6] 21% | [8] 22%

NCCCN(CCCN)CCCNCc1c2ccccc2c(CNCCCN(CCCN)CCCN)c2ccccc12
inactive: [1] 96.6% | [2] 91.7% | [3] 108% | [4] 99.8% | [5] 100% | [6] 114% | [7] 107% | [8] 92.6% | [9] 93.9%

NNc1ccc(Cl)cc1Cl
inactive: [1] 57.3% | [10] 52.7% | [3] 88.8% | [4] 89.2% | [5] 69.7% | [7] 87.4% | [8] 84.1% | [9] 53.5%

CC(=O)Nc1ccc(C(=O)CCl)cc1
active: [1] -17.9% | [7] -21.6%
inactive: [2] 25.2% | [3] 94.5% | [6] 93.2% | [8] 19% | [9] 84.5%

CCCCCCCCCCCCNCCCc1ccccc1
active: [2] 6.17%
inactive: [10] 79.3% | [3] 81.2% | [4] 46.5% | [5] 103% | [6] 75.4% | [7] 83% | [8] 88.6% | [9] 75.1%

S=c1[nH]c2cc(Cl)ccc2s1
inactive: [1] 106% | [10] 103% | [3] 98.6% | [4] 106% | [5] 102% | [6] 105% | [7] 102% | [9] 105%

Cc1ccc(NC2=CC(=O)C(=O)c3ccccc32)cc1
inactive: [1] 25.9% | [10] 25% | [5] 79.9% | [6] 17.6% | [7] 13.7% | [8] 16.3% | [9] 19.3%
active: [4] -0.0623%

O=C/C=C/c1ccc([N+](=O)[O-])cc1
inactive: [1] 87.1% | [2] 102% | [4] 104% | [5] 89.5% | [6] 101% | [7] 104% | [8] 100% | [9] 99.6%

COc1cc([C@@H]2c3cc4c(cc3[C@H](OC3OC5COC(c6ccccc6)OC5C(O)C3O)[C@H]3COC(=O)[C@H]23)OCO4)cc(OC)c1OC (some centres not stated)
inactive: [10] 29.4% | [3] 38.1% | [4] 45.3% | [5] 83.1% | [7] 61.8%
active: [2] -21.4% | [6] -45.7% | [8] -30% | [9] -38.9%

C1=C(c2ccccc2)c2ccccc2C1
inactive: [1] 93.6% | [10] 114% | [3] 92% | [4] 105% | [5] 109% | [6] 101% | [7] 106% | [8] 95.2% | [9] 101%

Cc1ccc(/C=C2\CNC/C(=C\c3ccc(C)cc3)C2=O)cc1
active: [1] -2.99% | [2] -30.6% | [4] 9.79% | [6] -71.2% | [7] -58.5% | [9] -51.3%
inactive: [5] 30.5%

CC(C)N=C(N)/N=C(\N)Nc1ccc2ccc3ccccc3c2c1
active: [1] -47.3% | [2] -26.9% | [3] -88.5% | [5] -63.3% | [6] -56.7% | [7] -83%
inactive: [9] 41.5%

CCN(CC)c1ccc(/C=C\C(=O)c2ccc(NC(C)=O)cc2)cc1
inactive: [2] 76.9% | [10] 76% | [3] 68.5% | [4] 90.6% | [5] 69.2% | [6] 75.5% | [7] 104% | [8] 55.1% | [9] 37.9%

Cc1cc(I)nc2ccccc12
inactive: [1] 107% | [10] 107% | [3] 100% | [4] 112% | [5] 109% | [6] 104% | [7] 130% | [9] 109%

CCC(=O)c1cc([N+](=O)[O-])c(Br)s1
inactive: [10] 91.4% | [3] 99% | [4] 109% | [5] 95.8% | [6] 105% | [7] 82.4% | [9] 105%
active: [1] -19.5%

CC(C)=CCCC(C)C1=C(O)C(=O)C(C)=CC1=O (configuration not stated)
inactive: [3] 97.4% | [5] 97.8% | [8] 94.4% | [9] 95%
active: [1] -12.4% | [2] -34.2% | [6] -75.7% | [7] -12.5%

C(=N\Nc1ccc2ccccc2n1)/c1ccccn1
active: [1] 6.86% | [6] 2.7%
inactive: [2] 25.1% | [4] 22.2% | [5] 26.1% | [7] 44.7% | [8] 38.4% | [9] 18.6%

COc1cc(NCc2ccc3nc(N)nc(N)c3c2C)cc(OC)c1OC (tested in a mixture with another compound)
inactive: [1] 31.7% | [2] 41.7% | [3] 36.9% | [5] 58% | [7] 55.3% | [8] 44.1% | [9] 32.2%
active: [6] -10.2%

CN=C(N)N/N=C(\c1ccccc1)c1ccc(Br)cc1
inactive: [2] 27.5% | [3] 32.4% | [4] 42.1% | [8] 18.4%
active: [10] 1.03% | [5] -1.99% | [6] -7.13% | [7] 2.68% | [9] 9%

O=C(Cc1nc2cc(Cl)c(Cl)cc2nc1CC(=O)c1ccccc1)c1ccccc1
inactive: [2] 25.7% | [10] 73.3% | [3] 77.5% | [4] 74.4% | [5] 77.4% | [6] 61% | [7] 81.5% | [8] 58.8% | [9] 74.6%

Clc1ccc(Cc2nc3ccccc3s2)cc1
inactive: [1] 84.4% | [2] 101% | [4] 91% | [5] 128% | [6] 91.7% | [7] 98.1% | [8] 100% | [9] 94.9%

CCCCOS(=O)(=O)c1ccccc1
inactive: [1] 126% | [2] 126% | [4] 104% | [5] 113% | [6] 131% | [7] 112% | [8] 107% | [9] 107%

COc1cc(-c2ccc(-[n+]3nc(-c4ccc([N+](=O)[O-])cc4)nn3-c3ccc([N+](=O)[O-])cc3)c(OC)c2)ccc1-[n+]1nc(-c2ccc([N+](=O)[O-])cc2)nn1-c1ccc([N+](=O)[O-])cc1
inactive: [1] 40.2% | [2] 27.6% | [3] 59.7% | [4] 53.9% | [5] 47.1% | [6] 24.5% | [7] 32% | [9] 73.4%

Cc1ccc2cccc(OC(=O)Nc3cccc(C(F)(F)F)c3)c2n1
inactive: [1] 36.9% | [10] 53.5% | [3] 83.7% | [4] 73% | [5] 108% | [6] 58.2% | [7] 32.3% | [8] 100% | [9] 58.9%

COc1ccc2c(c1OC)OCC(CN(C)C)C2=O (configuration not stated)
inactive: [1] 78.2% | [3] 92.9% | [5] 108% | [6] 93.3% | [7] 92.4% | [8] 106% | [9] 106%
active: [2] -40.8%

O=C1C=CC(=O)N1c1cc(Cl)c(Cl)cc1Cl
inactive: [1] 81.5% | [2] 99.8% | [5] 91.6% | [6] 93.7% | [7] 111% | [8] 137% | [9] 104%

O=C1/C(=C\c2ccc([N+](=O)[O-])cc2)CS(=O)(=O)C/C1=C/c1ccc([N+](=O)[O-])cc1
active: [1] 0.134% | [2] -19.4% | [3] -99% | [4] -90.2% | [5] -43.3% | [6] -82.4% | [7] -90.1% | [9] -80.4%

CC(=O)C1Cc2ccccc2C1=O (configuration not stated)
inactive: [1] 108% | [2] 117% | [4] 104% | [5] 96.1% | [6] 116% | [7] 112% | [8] 103% | [9] 104%

C/C=C/c1cc2c(c(=O)o1)C(=O)[C@@H](O)[C@H](C)O2
active: [2] -45.7% | [6] -46.9%
inactive: [1] 11.9% | [3] 87.5% | [5] 109% | [7] 47.5% | [8] 93.4% | [9] 86%
